Compound activity deposited in PubChem by National Center for Advancing Translational Sciences (NCATS).
Sampled rows, rich in hits. Any-hit rate of the full collection: about 9.3%.
SMN2 splice up – increases expression of the SMN2 splice variant | HEK293 SMN2-luciferase splicing reporter, luminescence, 30-36 h | Potency, µM (series often up to 46.1 µM), for inactives: at the top dose activity change, positive = activation, hits mostly activators | actives 2.8% (n = 210,000); also: % of control where 0% means no effect; nearly all actives have a fitted effect of over 55% in size
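HEK293 cells carry an SMN2 […]–luciferase reporter in which exon 7 inclusion puts luciferase in frame. Cells were plated 10-12 h before compound addition, then incubated 30-36 h at 37C. ONE-Glo luminescence was read; sodium butyrate at 4.5 mM final served as control.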
NPC1 promoter act – activates the NPC1 promoter; AID 485313; actives 2.4% (n = 320,000); Huh7 NPC1 promoter luciferase reporter, 24 h; Potency, µM (doses to about 9.22 µM), inactives show top-dose activation, most hits filed as activators; also: % of control where 0% means no effect; nearly all actives have a fitted effect of over 60% in size
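Luminescence read-out of NPC1 promoter-driven luciferase in stably transfected Huh7 cells; compounds delivered in DMSO and left 24 h at 37C, 5% CO2, qHTS titration format.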
FLuc modulator – counter-screen for miR-21 project: firefly luciferase inhibitors or activators; P08659; purified FLuc, Km substrates, luminescence inhibition; Potency, µM (highest dose often 57.5 µM), for the others: at the top dose activity change, negative = inhibition, usual class: inhibitors; actives 6.9% (n = 360,000);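 also: plate controls were vehicle for no effect and reference inhibitor for full effect; nearly all actives have a fitted effect of over 55% in size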
Target sequence (P08659 whole entry, looked up): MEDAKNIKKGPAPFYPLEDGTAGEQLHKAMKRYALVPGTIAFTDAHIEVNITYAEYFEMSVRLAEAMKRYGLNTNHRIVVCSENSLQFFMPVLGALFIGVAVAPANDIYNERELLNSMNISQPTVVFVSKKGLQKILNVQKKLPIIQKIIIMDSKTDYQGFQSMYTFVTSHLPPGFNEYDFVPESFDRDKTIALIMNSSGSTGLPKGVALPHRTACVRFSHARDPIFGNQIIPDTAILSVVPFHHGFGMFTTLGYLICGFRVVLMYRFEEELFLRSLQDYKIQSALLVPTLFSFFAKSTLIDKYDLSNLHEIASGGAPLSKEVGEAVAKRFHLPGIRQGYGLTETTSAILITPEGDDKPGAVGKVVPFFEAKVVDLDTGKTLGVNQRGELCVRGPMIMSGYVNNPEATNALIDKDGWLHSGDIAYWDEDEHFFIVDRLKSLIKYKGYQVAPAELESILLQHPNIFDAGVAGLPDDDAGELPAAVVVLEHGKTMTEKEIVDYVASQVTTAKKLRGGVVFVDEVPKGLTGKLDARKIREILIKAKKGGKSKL
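Purified P. pyralis luciferase (10nM final) with 10uM D-luciferin and 10uM ATP (Km levels) in 50mM Tris acetate pH 7.5, 10mM Mg acetate, 0.01% Tween-20, 0.05% BSA; qHTS 6-point titration, ~60 µM downward; luminescence read.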
ELG1 repair inh – blocks ELG1-dependent DNA repair in HEK293T cells; HEK293T ELG1-luciferase reporter, luminescence, 16 h; DNA damage induced by 5-fluorouridine; Potency, µM (doses to about 46.1 µM), inactives show at the top dose activity change, negative = inhibition, usual class: inhibitors; actives 2.3% (n = 330,000); also: % is scaled to controls: 0 for no effect and ±100 for the full control effect; nearly all actives have a fitted effect of over 55% in size
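Cells (2,000 per well) received 5-fluorouridine plus test compound or DMSO and were incubated 16 hr at 37 °C, 5% CO2. Luciferase activity was read by luminescence 30 min after ONE-Glo addition; signal suppression marked inhibition of damage-induced ELG1 function.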
Rab9 promoter act – Rab9 promoter activation; Huh7 Rab9 promoter-luciferase reporter, luminescence, 24 h; Potency, µM (series often up to 9.22 µM), for the others: at the highest dose activation, negative = inhibition, usual class: activators; actives 2.8% (n = 320,000); also: % of control where 0% means no effect; nearly all actives have a fitted effect of over 60% in size
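Steps: seed 1500 Huh7 Rab9-luc cells per well, rest 2 h at 37 °C; add compound in DMSO; incubate 24 h; add luciferase reagent, 10 min ambient; read luminescence.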
ELG1 genotoxic – induces genotoxicity in HEK293T cells with luciferase-tagged ELG1; Potency, µM (top dose mostly 46 µM), for the others: at the highest dose activity change, positive = activation, actives largely listed as activators; HEK293T ELG1-luciferase reporter, luminescence, 16 h; AID 504466; actives 1.3% (n = 330,000); also: % of control where 0% means no effect; nearly all actives have a fitted effect of over 60% in size
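ELG1-luciferase HEK293T cells, 2,000/well; compound pinned in; 16 hr, 37 °C, 5% CO2; ONE-Glo, 30 min RT; luminescence on CCD imager.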
Starred values were filed as active, the others as inactive; ? = inconclusive; · = no result shown; [ ] = another dose, or the depositor's remark. Calls follow the shape of the dose curve; as a rule, active = well fitted curve in the direction sought with a large enough effect; inconclusive = small, poorly fitted or top-dose-only effect, or another doubt; inactive = no such curve, though single readings can be large; an effect the other way counts as inactive or inconclusive. Potency is read from the fitted curve at half-maximal effect.

SMILES	SMN2 splice up	NPC1 promoter act	FLuc modulator	ELG1 repair inh	Rab9 promoter act	ELG1 genotoxic
COc1cccc(NC(=O)[C@H](CC(C)C)NC(=O)[C@@H]2Cc3ccccc3CN2)c1	·	0%	0%	?	-1%	12%
Cc1ccc(CN2C(=O)c3ccccc3Sc3ccc(C(=O)OCc4ccco4)cc32)cc1	·	·	-3%	·	·	·
CCCCn1c(SCC(=O)NC2CCCC2)nnc1-c1ccco1	·	-1%	1%	6%	1%	7%
COc1cccc(COC(=O)C2CCN(C(=O)c3ccc(F)cc3)CC2)c1OC	·	-2%	-2%	7%	-1%	-3%
CCN(CC)S(=O)(=O)c1ccc(C)c(NC(=O)CNCCN(C(C)C)C(C)C)c1	-4%	-3%	-2%	-3%	-5%	-2%
C[C@H](NC(=O)C1CCN(S(=O)(=O)c2ccccc2)CC1)C(=O)NCc1cccc(C(F)(F)F)c1	·	-1%	2%	2%	5%	-3%
O=C(Cc1cccs1)N/N=C/C(Br)=C/c1ccccc1	?	3.2µM*	?	?	4µM*	?
COc1ccccc1CNC(=O)c1ccc(-c2nc(CS(=O)(=O)c3ccc(C)cc3)c(C)o2)cc1	·	·	-4%	·	·	·
O=C(CN1C(=O)NC(c2ccccc2)(c2ccccc2)C1=O)NC1CCCC1	·	-3%	·	-2%	3%	1%
Cc1cccc(C(=O)O/N=C(\N)c2ccc(Cl)cc2)c1	·	0.4µM*	1.9µM*	?	1.8µM*	?
COC(=O)/C=c1/sc2nc3ccccc3n2c1=O	?	-4%	?	0%	1%	-2%
O=C(Nc1ccc(-c2nc3ccccc3o2)cc1)c1ccc2c(c1)OCO2	-4%	·	5%	·	·	·
Cc1noc(/C=C/c2ccccn2)c1[N+](=O)[O-]	·	-29%	?	18µM*	-16%	-32%
COc1ccc(CCNC(=O)c2cc(-c3cc(C)ccc3O)n[nH]2)cc1OC	8%	5%	-14%	23µM*	-3%[1.84 µM]	-5%
CCOc1ccc(CN(C)C(=O)c2ccc3c(c2)NC(=O)C(C)S3)cc1OC (stereo unspecified)	·	-8%	·	?	-10%	-2%
Cc1ccc(C23CC4CC(CC(C(N)=O)(C4)C2)C3)cc1	·	1%	-11%	16%	0%	4%
Cc1noc(C)c1S(=O)(=O)N(C)C[C@H]1Oc2ccc(NS(=O)(=O)c3ccc(F)cc3)cc2C(=O)N([C@H](C)CO)C[C@@H]1C	·	·	·	5.8µM*	·	3%
CCN1CCN(c2ccc(N=Cc3ccc(O)cc3O)cc2)CC1	-9%	1%	17µM*	-2%	-5%	0%
Cc1ccc(C(=O)Nc2ccc3oc(-c4cccnc4)nc3c2)c(Cl)c1	-5%	·	?	·	·	·
C/C(=N\NC(=O)c1n[nH]c2c1CCC2)c1cccs1	·	?	0.6µM*	?	?	?
CC(C)(C)c1ccc(C(=O)c2c[nH]c(C(=O)NCc3cccnc3)c2)cc1	-6%	17%	7.6µM*	-20%	24%	-5%
Fc1ccc(/C=C/c2nnc(-c3cccs3)o2)cc1	13µM*	2.2µM*	2.7µM*	?	1.1µM*	10µM*
C=CCn1cccc(C(=O)Nc2ccc(OCC)cc2)c1=O	-21%	?	17µM*	-6%	?	16%
N#Cc1cc(-c2ccccc2)cnc1Sc1ccccc1	6%	1%	21µM*	?	5%	0%
CNC(=S)/N=C/NOCc1ccc(Cl)cc1Cl	-41%	-15%	-10%	12µM*	-12%	-8%
SMILES	SMN2 splice up	NPC1 promoter act	FLuc modulator	ELG1 repair inh	Rab9 promoter act	ELG1 genotoxic
COC(=O)Nc1ccc(SCC(=O)c2ccccc2)cc1	14%	17%	19µM*	19%	?	12%
O=C(N/N=C/c1cccnc1)c1cccc(F)c1	·	5%	?	?	3%	7%
Cc1ccc(-c2nc3cc(C)ccc3o2)cc1	11µM*	?	0.17µM*	?	0.63µM*	0.52µM*
O=C(OCC(=O)c1cccc2ccccc12)c1ccc(CO)cc1	·	?	12µM*	?	22%	17%
CCOc1ccccc1NC(=O)C(Cc1ccccc1)NS(=O)(=O)c1ccc2c(c1)oc(=O)n2C (stereo unspecified)	0%	·	2%	·	·	·
CCc1ccc(NC(=O)c2ccc3c(=O)n4c(nc3c2)CCCCC4)cc1	·	19%	17µM*	?	0%	-8%
Cc1cc2c(cc3c(SCc4ccc(Cl)cc4)nnc(C)n32)o1	·	·	-17%	·	·	·
O=C(O)/C(=C1/OC(=O)c2ccccc21)c1ccccc1	-10%	2%	-1%	10%	5%	-5%
COC(=O)c1cccc(NC(=O)c2nn(C(C)C)c(=O)c3ccccc23)c1	-12%	18%	-1%	5%	-1%	9%
O=c1c2cccc(Cl)c2nc2n1Cc1ccccc1-2	·	?	12µM*	?	2.8µM*	?
CCOC(=O)c1sc(NC(=O)c2ccccc2OCC)nc1C	-26%	?	-20%	5%	?	-1%
CC1CCCN(CCCNC(=O)c2nn(C)c3c2CS(=O)(=O)c2ccccc2-3)C1 (stereo unspecified)	·	-6%	1%	6%	0%	1%
C=C(C)C(=O)N1CC2(CC(c3cccc(NC(=O)COc4ccc(Cl)cc4)c3)=NO2)C[C@@H]1C(N)=O (stereo partly specified)	·	1%	12µM*	-26%	-7%	-5%
COc1cccc(C(=O)Nc2ccc(NC(=O)C3CC3)nc2)c1	·	-2%	-2%	16%	3%	3%
CC(Sc1nnc(NC2CCCCC2)s1)C(=O)Nc1ccc2c(c1)C(=O)c1ccccc1C2=O (stereo unspecified)	10µM*	?	?	?	?	4%
Cc1sc2nc3c(SC(C)C(=O)O)cc(C(=O)c4ccccc4O)cn3c(=O)c2c1C (stereo unspecified)	13%	-5%	21µM*	10%	-11%	5%
CCn1c(C)c(Br)c(=O)c(C(=O)OC)c1-c1ccc(Cl)cc1	·	0%	1%	-4%	0%	1%
COc1cc(/C=N/N2C(C)CCCC2C)cc(Br)c1O (stereo unspecified)	2%	-4%	-2%	?	0%	-4%
